Bioassay records: PubChem, several laboratories
S1P4 ag: agonists of human S1P4 receptor; S1P4-expressing cell line, agonist reporter assay; O95977; activation, % at 4.98 µM; hit rate 0.35% among 220,000; in the data active = activation above about 11%
S1P4 antag: human S1P4 receptor antagonism | S1P4-expressing cells, antagonist mode, reporter read-out | inhibition, % at 4.98 µM | hit rate 0.26% among 220,000 | AID 1510; in the data active = inhibition above about 29%
EP2 mod: EP2 receptor (human) modulation. EP2-expressing cells, cAMP HTRF FRET, PGE2 co-stimulation. AID 940. induction, % at 25 µM. P43116. hit rate 0.83% among 260,000;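 active = compounds whose cAMP rise, as percent of the full-agonist control response, exceeds 60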;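 also: rat C6 glioma line stably carrying human EP2 under a CMV promoter; the protocol text gives 20 µM as final concentration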
S1P3 antagonist: S1P3 (human) receptor antagonism. CHO S1P3 NFAT-BLA reporter, FRET fluorescence, antagonist mode. inhibition, % at 4.98 µM. hit rate 0.27% among 170,000;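 active = inhibition above the plate cutoff, the mean inhibition of test wells on that plate plus 3 SD, cut at about 28% in these data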;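 also: cells challenged with S1P at its EC80 of 0.8 µM; blue over green emission ratio from cleaved BLA substrate after 4 h stimulation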
Target sequence (Q99500 whole entry, looked up): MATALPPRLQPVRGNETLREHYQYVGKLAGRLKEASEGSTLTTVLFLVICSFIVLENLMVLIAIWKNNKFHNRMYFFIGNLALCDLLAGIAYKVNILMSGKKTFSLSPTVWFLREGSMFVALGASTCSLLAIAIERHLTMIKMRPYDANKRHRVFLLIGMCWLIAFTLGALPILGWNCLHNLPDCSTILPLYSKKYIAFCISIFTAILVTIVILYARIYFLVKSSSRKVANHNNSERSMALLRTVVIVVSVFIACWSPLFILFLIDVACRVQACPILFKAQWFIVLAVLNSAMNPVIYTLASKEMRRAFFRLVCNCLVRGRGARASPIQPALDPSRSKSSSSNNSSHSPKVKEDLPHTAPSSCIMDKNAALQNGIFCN
Pf gametocyte: inhibitors of late stage P. falciparum gametocyte viability | hit rate 0.065% among 150,000 | P. falciparum stage V gametocytes, ATP luminescence, 24 h | AID 743093 | inhibition, % at 10.9 µM;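 active = inhibition above the mean plus 3 SD of compounds within the control limits, set per campaign, cut at about 38% in these data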
EP2 antag: blocks the human prostaglandin E2 receptor EP2. P43116. inhibition, % at 25 µM. hit rate 0.52% among 260,000. C6 glioma cells expressing human EP2, cAMP TR-FRET; cells stimulated with saturating PGE2;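 active = percent inhibition above 40 after rounding to a whole number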;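 also: rat C6 glioma host cells with rolipram phosphodiesterase inhibitor present; the protocol text gives 20 µM as final concentration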
A number is an active result; n = inactive; x = not tested or not shown; ! = not active in a repeat. Rows were chosen to be rich in hits. Some 1.9% of all compounds tested hit in one or more screens of this group.

SMILES | S1P4 ag | S1P4 antag | EP2 mod | S1P3 antagonist | Pf gametocyte | EP2 antag
COc1ccc(-n2ncc3c(=O)n(CC(=O)NC4CCCCC4C)cnc32)cc1 (stereo not drawn) | x | x | n | x | x | n
Cc1ccc(S(=O)(=O)N2CCOCC2)cc1NC(=O)COC(=O)c1n[nH]c(=O)c2ccccc12 | n | n | n | n | x | n
C/C(CCc1oc2ccc(Br)cc2c1-c1ccc(C)o1)=N/O | n | n | 63 | n | n | n
C/C(=N\NC(=O)c1ccco1)c1ccc(NC(=O)c2ccccc2)cc1 | n | n | n | n | x | n
COc1cc2nc(-c3ccc(Br)o3)oc(=O)c2cc1OC | n | n | n | n | x | 40
Cc1nc2c(c(=O)[nH]1)CCN(Cc1cccc(Oc3ccccc3)c1)C2 | x | x | n | x | x | n
CCCNC(=O)CSc1nnc2c3cc(OCC)ccc3n(C)c2n1 | x | x | n | x | x | n
O=c1[nH]ncc2c3ccccc3n(Cc3ccc(F)cc3)c12 | n | n | n | n | x | n
CC1(C)CC(=O)C(C(c2cccc(O)c2O)C2C(=O)CC(C)(C)CC2=O)C(=O)C1 | x | x | n | x | x | 41
Cc1ccc(C(=O)Nc2ccc(S(=O)(=O)Nc3cc(C)nc(C)n3)cc2)cc1 | x | x | n | x | x | n
Oc1ccc2ccccc2c1/C=C/c1ccc2c(Br)cc(Br)c(O)c2n1 | x | x | n | x | x | 42
COc1c(-c2coc3cc4c(cc3c2=O)CC(O)C(C)(C)O4)ccc2c1C=CC(C)(C)O2 (stereo not drawn) | x | x | n | x | x | 91.8
CCCNc1nc(-c2ccccc2)c(C(=O)OCC)cc1C#N | n | n | n | x | x | n
Cc1cccc2cc(C(c3nnnn3Cc3ccc(F)cc3)N3CCCCCC3)c(=O)[nH]c12 (stereo not drawn) | x | x | 67.2 | x | x | n
CN1CCN(S(=O)(=O)c2ccc(NC(=O)Nc3cccc(Cl)c3)cc2)CC1 | n | n | n | n | x | 43
Cn1c(C2CCCCC2)nc2c1c(=O)[nH]c(=O)n2Cc1ccccc1 | n | n | 65 | n | n | n
COc1cc2c(cc1OC)C(c1ccncc1)N(Cc1cnc(C(C)C)nc1)CC2 (stereo not drawn) | x | x | n | x | x | n
Cc1ccc(N2CC(C(=O)Nc3ncccc3C)CC2=O)cc1 (stereo not drawn) | x | x | n | x | x | n
CC(NC(=O)/C(C#N)=C/c1ccc(Cl)c([N+](=O)[O-])c1)c1ccccc1 (stereo not drawn) | n | n | n | n | n | 69
C[C@@]1(CO)[C@H](O)CC[C@]2(C)[C@@H]1CC[C@H]1C[C@H]3C[C@]12CC[C@@]3(O)COC(=O)CN | x | x | n | x | x | 52
CCC(=O)N(Cc1ccccc1)Cc1cc2cc(C)c(C)cc2[nH]c1=O | x | x | n | x | x | n
CCOCCCNC(=S)N1CCC(NC(=O)C(C)(C)C)CC1 | x | x | n | x | x | n
COc1cc(/C=C2/C(=O)NN(c3cccc(C)c3)C2=O)ccc1OC(=O)c1ccco1 | n | n | n | n | x | 41
O=S(=O)(O)c1ccc2c(N=Nc3cccc4ccccc34)c(O)c(S(=O)(=O)O)cc2c1 | x | x | n | x | x | 56.8
Cc1ccc(NC(=O)c2cc3c(ccc4ccccc43)oc2=N)cc1 | x | x | n | x | x | n
SMILES | S1P4 ag | S1P4 antag | EP2 mod | S1P3 antagonist | Pf gametocyte | EP2 antag
CCC(C)(C)NC(=O)C(c1ccco1)N(Cc1ccccc1Cl)C(=O)c1csnn1 (stereo not drawn) | x | x | n | x | x | n
C[C@@]12CC[C@@H]3[C@H](CCC4=CC(=O)CC[C@]43C)[C@H]1CC[C@H]2C(=O)COS(=O)(=O)c1ccc(Br)cc1 | x | x | n | x | x | 44
Cc1ccc(C(=O)Nc2cccc(C(=O)NCc3ccco3)c2)cc1 | n | n | n | 67 | n | n
COc1ccc(Nc2ncc3c(n2)CC(c2ccccc2)CC3=O)cc1 (stereo not drawn) | n | n | n | 53 | x | n
Cc1nc2c(c(=O)[nH]1)CN(Cc1ccc(N(C)C)cc1)CC2 | x | x | n | x | x | n
CCOc1cc(S(=O)(=O)n2c(C)nc3ccccc32)ccc1Cl | x | x | 80 | x | x | n
NNC(=O)c1ccc(S(=O)(=O)N2CCCCC2)cc1 | x | x | n | x | x | n
CC(C)(C)C1(O)CC(C(F)(F)F)=NN1C(=O)c1ccncc1 (stereo not drawn) | x | x | n | x | x | n
FC(F)(F)c1nc2nc(Cl)c(Cl)nc2n1CCCN1CCOCC1 | x | x | n | x | x | 46
Cc1cc(C)nc(NS(=O)(=O)c2ccc(NC(=O)CSc3nc(-c4ccccc4)c(C#N)c(=O)[nH]3)cc2)n1 | n | n | 62.2 | n | n | n
O=C(N/N=C/c1cn(-c2cccs2)nc1-c1ccccc1)c1ccc(O)cc1 | n | n | n | n | n | 41.5
CCC(=O)NNC(=O)CSc1nc(C2CCCCC2)nc2sc(C)c(C)c12 | x | x | n | x | x | n
Cc1c(NC(=O)Nc2c(Cl)cccc2Cl)c(=O)n(-c2ccccc2)n1C | n | n | n | n | x | 48!
Cc1cc(C)c2nc3c(c([C@H](O)[C@@H]4CCCCN4)c2c1)CC/C3=C\c1ccc(Cl)cc1 | x | x | n | x | x | 50
NC(=O)CSc1nnc(-c2ccccc2)o1 | x | x | n | x | x | n
CCN(C(=S)NC(=O)c1cccs1)c1ccccc1 | x | x | n | x | x | n
COCCn1c2ccccc2n2c(=O)n(CC(=O)N3CCCCC3)nc12 | x | x | n | x | x | n
O=S(=O)(c1cc(Cl)ccc1Cl)N1CCN(Cc2ccc3c(c2)OCO3)CC1 | n | n | n | 86 | x | n
Cn1cnc([N+](=O)[O-])c1Sc1nc(N)nc2c1ncn2[C@@H]1C[C@H](O)[C@@H](CO)O1 | x | x | n | x | x | 48.1
Cc1cc(NC(=O)CCC(=O)N(CC(=O)NC2CCCC2)Cc2ccc(F)cc2)no1 | n | n | n | 62.6 | x | n
CC(C)CN(CC(C)C)c1nc(N)c(C#N)c(CC#N)c1C#N | n | n | n | 94.3 | x | n
COc1ccc(C2(NC(=O)Cn3c(C)nc4ccccc43)CCCCC2)cc1 | x | x | n | x | x | n
Cc1ccc2c(c1)N(CC(=O)N1CCCC1)C(=O)C(C)O2 (stereo not drawn) | x | x | x | x | n | x
COC(=O)c1c(NC(=O)c2cccc(C)c2)sc(C(=O)N2CCOCC2)c1C | x | x | n | x | x | n
O=C(Cc1cccs1)NNC(=S)NC(=O)c1cccnc1 | x | x | n | x | x | n
SMILES | S1P4 ag | S1P4 antag | EP2 mod | S1P3 antagonist | Pf gametocyte | EP2 antag
COc1ccccc1C1(NC(=O)c2cnsc2)CCCC1 | x | x | n | x | x | n
O=C(N/N=C/c1cn(Cc2ccccc2)c2ccccc12)c1ccncc1 | n | n | n | n | n | n
NS(=O)(=O)c1ccc(N=Nc2c(O)c(C(=O)O)cc3ccccc23)cc1 | n | n | n | n | x | 50.2!
c1coc(CNc2ncnc3sc4c(c23)CCCC4)c1 | x | x | n | x | x | n
Cc1cc(C(F)F)n2nc(C(=O)Nc3sc4c(c3C(=O)OC(C)C)CCCC4)nc2n1 | x | x | 67 | x | x | n
O=C(CC12CC3CC(CC(C3)C1)C2)Nc1cccc(NC(=O)c2ccco2)c1 | x | x | n | x | x | n
CCOc1ccc2[nH]c(=O)c(CN(Cc3ccc(F)cc3)Cc3nnnn3C3CCCC3)cc2c1 | x | x | 61.3 | x | x | n
Cc1nc2ccccc2c(=O)n1CCCN1CCOCC1 | n | n | n | n | n | n
COc1ccc(C(NC(=O)C2CCC(OC)CC2)c2nccn2C)cc1 (stereo not drawn) | x | x | n | x | x | n
